Assay outcomes: PubChem BioAssay, National Center for Advancing Translational Sciences (NCATS)
D2 ag-1: Beta-Arrestin HTS for Positive Allosteric Modulators of the Human D2 Dopamine Receptor: Agonists; D(2) dopamine receptor (Homo sapiens), P14416; DiscoveRx PathHunter D2 beta-arrestin, luminescence, 90 min; 100% = 57 uM dopamine signal; activation, % (concentration not given with the values); 360,000 tested, 0.084% active; AID 624465, 2012; in the data active = activation above about 40%; inconclusive = between about 15% and that limit
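DiscoveRx PathHunter D2 beta-arrestin cells (2,100/well) attached overnight, then compound-stimulated 90 min at 37 C in HBSS/10 mM HEPES/0.1% Tween-20 buffer; beta-galactosidase complementation read by luminescence after 1 h at ambient temperature. Dopamine 57 uM final (EC100) as control.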
Apoferritin bind: qHTS Assay for Identification of Novel General Anesthetics | 350,000 tested, 0.074% active | apoferritin/1-aminoanthracene competitive binding, fluorescence | Potency, µM (series often up to 77.5 µM), for the others: top-dose activity change, negative = displacement, actives largely listed as inhibitors; also: potency is read from the fitted curve at half-maximal effect; % is scaled to controls: 0 for no effect and ±100 for the full control effect; nearly all actives have a fitted effect of over 20% in size
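Concentration-response curves derived by four-parameter Hill fitting of normalized fluorescence, where compounds displaced 1-AMA from 10 uM horse apoferritin following a brief 10 min room-temperature incubation; propofol titration acted as positive control.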
D2 antag: HTS Assay for Allosteric Antagonists of the Human D2 Dopamine Receptor: Primary Screen for Antagonists; HEK293 TREx D2 cells, calcium flux, dopamine EC80; inhibition, % at 10 µM; 340,000 tested, 2% active; in the data active = inhibition above about 30%; inactive = below that, where a call was filed; also: 0% is about no effect
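Antagonism is scored as inhibition of an EC80 dopamine-evoked calcium signal in a force-coupled, tetracycline-inducible HEK293 T-REx D2 line, with compound present 180 s before agonist.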
D2 PAM-1: HTS Assay for Positive Allosteric Modulators of the Human D2 Dopamine Receptor: Primary Screen for Potentiators. D(2) dopamine receptor (Homo sapiens), P14416. HEK293 T-REx D2, calcium flux, EC20 dopamine potentiation. potentiation, % at 10 µM. 340,000 tested, 0.34% active;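 active = potentiation over 3 SD above the plate norm, cut at about 30% in these data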; also: 0% is about no effect
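Using a no-wash calcium dye in inducible, force-coupled HEK293 Trex cells expressing D2, we tracked fluorescence each second for 180 s after compound, then for 180 s after EC20 dopamine to detect augmented signalling.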
D2 PAM-2: Beta-Arrestin HTS for Positive Allosteric Modulators of the Human D2 Dopamine Receptor: Potentiators | DiscoveRx D2 beta-arrestin cells, luminescence, 90 min; 100% = 57 uM dopamine signal | potentiation, % (concentration not given with the values) | D(2) dopamine receptor (Homo sapiens), P14416 | AID 624464, 2012 | 360,000 tested, 0.23% active; in the data active = potentiation above about 50%; inconclusive = mostly about 30% to 49%
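PathHunter D2 cells, attached overnight at 37 deg C, received compound in DMSO plus dopamine at EC20 (50 nM final) for 90 min at 37 deg C. Beta-arrestin recruitment was read as luminescence after 1 h with detection reagent at ambient temperature.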
D2 ag-2: HTS Assay for Allosteric Agonists of the Human D2 Dopamine Receptor: Primary Screen for Agonists. D(2) dopamine receptor (Homo sapiens), P14416. HEK293 T-REx D2 cells, calcium flux agonist mode. activation, % at 2 µM. 340,000 tested, 0.53% active;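 active = activation over 3 SD above normal in the single-dose calcium agonist read, cut at about 30% in these data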; also: 0% is about no effect
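Tetracycline-induced HEK293 Trex cells with D2 receptor force-coupled to calcium signaling, plated overnight at 30 C and loaded with no-wash calcium dye. Calcium flux read kinetically for 180 s after compound addition; responses flag agonists.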
D3 ag: qHTS of D3 Dopamine Receptor Agonist: D3 Dopamine Receptor B-arrestin Agonist Confirmatory Assay; shares compounds with D2 ag-2; DiscoveRx D3 beta-arrestin cells, luminescence, 90 min; Potency, µM (series often up to 76.9 µM), inactives show top-dose activation, actives largely listed as activators; 2,300 tested, 4% active;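 also: potency is read from the fitted curve at half-maximal effect; 100% = dopamine control response; nearly all actives have a fitted effect of over 70% in size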
Target sequence (P35462 whole entry, looked up): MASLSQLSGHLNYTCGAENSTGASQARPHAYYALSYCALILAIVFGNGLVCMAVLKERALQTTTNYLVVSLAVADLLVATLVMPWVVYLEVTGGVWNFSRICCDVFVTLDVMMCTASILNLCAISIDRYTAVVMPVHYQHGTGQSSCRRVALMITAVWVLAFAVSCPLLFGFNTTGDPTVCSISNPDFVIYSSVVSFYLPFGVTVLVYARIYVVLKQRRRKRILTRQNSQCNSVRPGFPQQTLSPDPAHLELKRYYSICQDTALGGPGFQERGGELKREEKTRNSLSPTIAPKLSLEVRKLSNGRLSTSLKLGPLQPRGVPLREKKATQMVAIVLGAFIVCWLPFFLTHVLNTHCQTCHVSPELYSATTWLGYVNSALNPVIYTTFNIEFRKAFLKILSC
D2 ag-3: qHTS of D3 Dopamine Receptor Agonist: D2 Dopamine Receptor B-arrestin Agonist Counterscreen; shares compounds with D2 ag-2; DiscoveRx PathHunter D2 beta-arrestin, luminescence, 90 min; response scale: percent relative to full dopamine signal; Potency, µM (doses to about 76.9 µM), for the others: at the highest dose activation, hits mostly activators; 2,300 tested, 5.9% active; AID 720507, 2013; also: potency is read from the fitted curve at half-maximal effect; % of control where 0% means no effect; nearly all actives have a fitted effect of over 70% in size
* hit, by the source's call; ? = inconclusive; · = not tested or not shown. Hits are enriched below; roughly 2.5% of the tested compounds scored in any of these assays. Unless noted, calls follow the shape of the dose curve; as a rule, active = well fitted curve in the direction sought with a large enough effect; inconclusive = small, poorly fitted or top-dose-only effect, or another doubt; inactive = no such curve, though single readings can be large; an effect the other way counts as inactive or inconclusive.

SMILES	D2 ag-1	Apoferritin bind	D2 antag	D2 PAM-1	D2 PAM-2	D2 ag-2	D3 ag	D2 ag-3
O=C(NCC(c1ccco1)N1CCN(c2ccccc2)CC1)C(=O)NC1CCCC1 (stereo unspecified)	7	·	-4	-8	-3	2	24%	11%
C=CCn1c(CSCc2ccc(Cl)cc2)nnc1SCC(=O)NCc1ccccc1	-1	-12%	-4	0	-13	0	·	·
Cc1ccc(Nc2cc(C(=O)NCCCN3CCOCC3)c3ccccc3n2)c(C)c1	-5	-2%	-22	-21	-16	1	·	·
CCOc1ccc(NC(=S)NCC(c2cccnc2)N2CCOCC2)cc1 (stereo unspecified)	-7	1%	7	-16	-3	0	·	·
N#Cc1ccccc1OCc1nnc(-c2ccccc2Br)o1	2	-7%	12	-5	-1	0	·	·
NC(=O)c1nsc(C(=O)N(Cc2ccco2)C(C(=O)NCc2ccc(F)cc2)c2ccc(O)cc2)c1N (stereo unspecified)	?	-14%	-17	·	25	1	·	·
O=C(CCN1CCN(c2ccccc2F)CC1)Nc1ccc(F)cc1	3	-6%	88*	-16	-75	14	?	7%
O=C(CN1CCN(c2ncccn2)CC1)NCc1ccc2c(c1)OCO2	?	-9%	37*	-23	1	56*	2%	19%
CCOc1ccc(NC(=O)CSc2nc3nc(C)cc(C)n3n2)cc1	0	-6%	10	-1	-6	1	·	·
Cc1oc(/N=C/c2ccc(Cl)cc2)c(C#N)c1C	-2	-3%	0	-5	16	0	·	·
Nc1nc(N2CCN(Cc3ccccc3)CC2)n[nH]1	68*	-1%	-19	-27	?	94*	?	4.5µM*
O=S(=O)(Nc1ccc(N=Nc2ccc(O)c3ccccc23)cc1)c1ccccc1	-4	?	7	4	-18	1	·	·
CCN(C(=O)CSc1nnc(-c2ccc(C)cc2)n1N)c1c(N)n(Cc2ccccc2)c(=O)[nH]c1=O	6	·	-7	-1	-22	-1	-5%	-6%
Cc1c(C(=O)n2cnc3ccccc32)cccc1[N+](=O)[O-]	-4	-14%	·	·	-1	·	·	·
CC(Sc1nnc(-c2ccccc2F)n1C1CC1)C(=O)N1CCCC1 (stereo unspecified)	-3	·	-7	6	-2	0	·	·
Cc1cc(C)c(CN2CCC(n3nccc3NC(=O)CCOc3ccccc3)CC2)cc1C	2	-15%	2	-13	-31	0	·	·
CC(=O)N1CC2(CC(=O)OC(C)C)CN(C(C)=O)CC(CC(=O)OC(C)C)(C1)C2=O	0	7%	14	-4	20	2	·	·
CCOc1cc(/C=C2\NC(=O)NC2=O)ccc1OC(C)C(=O)O (stereo unspecified)	-1	4%	-10	-1	-4	0	·	·
CCN1C(=O)c2ccccc2Sc2ccc(C(=O)NC(C)C)cc21	7	-10%	21	2	-6	-1	·	·
